Structures are written as SMILES. Values joined by “and” are separate entries in the source; they are usually repeats but may differ in a detail not shown here. Identical values can stand only once. Inconclusive results are not listed. Where a call stands in place of a potency, no number is given. The source holds several records for some structures; these can differ, active in one and inactive in another. Active and inactive are the calls of the source. The call rests on the fitted dose curve; in most records, active means well fitted inhibition curve with a large enough effect in the signal ratio in the repeat runs (not every such curve was filed as active); inconclusive means weak or mixed curves; inactive means flat fitted curve, though single readings scatter; the % refers to the signal ratio.
Potency means the concentration at half of the fitted maximal effect.

Progesterone receptor (Homo sapiens), sequence (P06401 whole entry, looked up): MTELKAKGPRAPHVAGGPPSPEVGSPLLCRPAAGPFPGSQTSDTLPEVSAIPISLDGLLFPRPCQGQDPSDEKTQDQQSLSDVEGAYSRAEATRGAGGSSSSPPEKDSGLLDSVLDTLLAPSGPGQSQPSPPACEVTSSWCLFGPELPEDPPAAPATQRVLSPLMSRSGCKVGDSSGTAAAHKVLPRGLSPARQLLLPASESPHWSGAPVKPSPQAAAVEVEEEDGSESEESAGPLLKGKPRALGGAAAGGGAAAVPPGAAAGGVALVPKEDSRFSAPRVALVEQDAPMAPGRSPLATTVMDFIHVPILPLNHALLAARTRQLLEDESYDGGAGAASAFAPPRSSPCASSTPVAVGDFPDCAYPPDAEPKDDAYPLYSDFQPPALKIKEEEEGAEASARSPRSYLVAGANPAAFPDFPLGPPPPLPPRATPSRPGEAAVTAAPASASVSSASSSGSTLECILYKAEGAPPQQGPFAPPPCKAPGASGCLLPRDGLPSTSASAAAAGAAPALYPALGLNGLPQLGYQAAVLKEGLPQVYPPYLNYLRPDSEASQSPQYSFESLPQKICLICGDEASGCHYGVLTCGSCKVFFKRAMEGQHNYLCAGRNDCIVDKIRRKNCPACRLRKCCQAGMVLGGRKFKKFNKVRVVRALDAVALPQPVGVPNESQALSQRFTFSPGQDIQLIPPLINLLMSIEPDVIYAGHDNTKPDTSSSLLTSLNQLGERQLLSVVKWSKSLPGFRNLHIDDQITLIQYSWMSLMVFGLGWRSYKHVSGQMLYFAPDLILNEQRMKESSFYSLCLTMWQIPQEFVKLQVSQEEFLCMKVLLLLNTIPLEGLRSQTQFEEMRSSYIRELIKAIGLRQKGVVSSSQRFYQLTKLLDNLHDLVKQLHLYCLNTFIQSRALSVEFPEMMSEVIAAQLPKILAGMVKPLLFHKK

The target of this assay is Progesterone receptor (Homo sapiens) (UniProt P06401). Put plainly: qHTS assay to identify small molecule antagonists of the progesterone receptor (PR) signaling pathway (AID 1346795). The note with it: PR-UAS-bla HEK293T, beta-lactamase FRET ratio, 16 h; series mostly up to 92.4 µM. An excerpt:
National Center for Advancing Translational Sciences [NCATS]
NIH Chemical Genomics Center [NCGC]
U.S. Environmental Protection Agency [EPA]
National Institutes of Environmental Health Sciences [NIEHS]
National Toxicology Program [NTP]
U.S. Food and Drug Administration [FDA]
Progesterone receptor (PR), a nuclear hormone receptor, plays an important role in development, metabolic homeostasis and reproduction. […] Endocrine disrupting chemicals (EDCs) and their interactions with steroid hormone receptors like PR causes disruption of normal endocrine function. To identify the compounds that inhibit PR signaling, a PR-UAS-bla GripTite cell line i.e. PR-UAS-bla HEK293T (Invitrogen, Carlsbad, CA, USA) containing a beta-lactamase reporter gene under the control of an Upstream Activator Sequence (UAS) was used to screen Tox21 10K compound library.
Tox21 Assay Protocol Summary:
PR-UAS-bla HEK293T cells were dispensed at 3,000 cells/4 uL of assay medium containing 2% charcoal stripped FBS per well into black wall/clear-bottom 1536-well plates using a Multidrop Combi (ThermoFisher Scientific, Waltham, MA) dispenser. After the assay plates were incubated at a 37C and 5% CO2 for 6 hr, 23 nL of compounds dissolved in DMSO, positive controls or DMSO only was transferred to the assay plate by a Pintool station (Kalypsys, San Diego, CA), followed by addition of 1 uL (1nM as final concentration) of Promegestone (R5020) in assay medium using a BioRAPTR FRD (Flying Reagent Dispenser, Aurora Discovery, San Diego, CA). The plates were incubated at 37C and 5% CO2 for 16 hr. Then 1 uL of LiveBLAzer B/G FRET substrate was added using a FRD. After the plates were incubated at room temperature for 2 hours, fluorescence intensity was measured by an Envision plate reader (PerkinElmer, Shelton, CT).
As to `CC(C)N(Cc1ccccc1)C(=O)C(C)(C)C`, the Potency result was “inactive”.

For `N#CN`, the Potency result was “inactive”.

`CCOC(=O)CCl`: the Potency result is “inactive”.

As to `CCSC(=O)Cl`, the Potency result was “inactive”.

`CCCCCCCCBr`: the Potency entry was “inactive”.

`CC(C)(C)C(=O)C(Cl)Cl`: the Potency entry is “inactive”.

With `CCOC(=O)C(Cl)Cc1cc(-n2nc(C)n(C(F)F)c2=O)c(F)cc1Cl` (stereo not given), the Potency entry was “inactive”.

Take `C=C1CC[C@@]2(O)[C@H]3Cc4ccc(O)c5c4[C@@]2(CCN3CC2CC2)[C@H]1O5`: the Potency result is “inactive”.

Consider `CNC(=O)NC(O)C(Cl)(Cl)Cl` (stereo not given), for which the Potency result is “inactive”.

Take `CCN[C@@H](C)Cc1ccccc1`: the Potency result was “inactive”.

Take `CN(CCO)CCO`: the Potency result is “inactive”.

On to `CC(Cl)(Cl)Cl`, for which the Potency result was “inactive”.

Turning to `CCCC(C)C1(CC)C(=O)N=C(S)NC1=O` (stereo not given), the Potency result was “inactive”.

As for `CCOP(=O)(CN(CCO)CCO)OCC`, the Potency result was “inactive”.

As to `O=c1[nH]oc2c1CCNC2`, the Potency entry was “inactive”.

Consider `CC(Cc1ccccc1)NCCCCl` (stereo not given), for which the Potency result is “inactive”.

With `CCOC1Oc2ccc(OS(C)(=O)=O)cc2C1(C)C` (stereo not given), the Potency was 30.4 µM (active).

As to `CCN1CCCC1CNC(=O)C(O)(c1ccccc1)c1ccccc1` (stereo not given), the Potency entry is “inactive”.

In the case of `ClCCCCCCCl`, the Potency entry was “inactive”.

In the case of `O=C/C=C/c1ccco1`, the Potency entry was “inactive”.

Regarding `NC(=O)OCCCc1ccccc1`, the Potency result is “inactive”.

As for `CCNc1nc(NCC)nc(SC)n1`, the Potency result is “inactive”.

`O=C1CCCCC1Cl` (stereo not given): the Potency entry is “inactive”.

Take `C=C(C)[C@H]1CN[C@H](C(=O)O)[C@H]1CC(=O)O`: the Potency entry was “inactive”.

In the case of `Cc1ccc(Cl)c(O)c1`, the Potency result was “inactive”.

In the case of `NC(=O)CS(=O)C(c1ccccc1)c1ccccc1` (stereo not given), the Potency result is “inactive”.

For `ClCOCCl`, the Potency entry is “inactive”.

Consider `O=C(O)c1c(Cl)ccc2cc(Cl)cnc12`, for which the Potency entry was “inactive”.

In the case of `CCN(CCO)CCO`, the Potency entry is “inactive”.

In the case of `O=C1C2CC=CCC2C(=O)N1SC(Cl)(Cl)Cl` (stereo not given), the Potency result was “inactive and 42.6 µM (active)”.

`CON(C)C(=O)Nc1ccc(Br)cc1`: the Potency entry was “inactive”.

With `O=C(Cl)OCc1ccccc1`, the Potency entry was “inactive”.

Take `CN1C(=O)COc2c(C(=O)NC3CN4CCC3CC4)cc(Cl)cc21` (stereo not given): the Potency entry was “inactive”.

With `CCC1(CC)C(=O)C=CNC1=O`, the Potency result was “inactive”.

In the case of `CS(=O)(=O)Cl`, the Potency entry was “inactive”.

Take `O=P(O)(O)CN(CP(=O)(O)O)CP(=O)(O)O`: the Potency entry is “inactive”.

On to `CCC(=O)c1ccc(Cl)cc1`, for which the Potency result is “inactive”.

As for `Clc1cc2c(cc1Cl)Oc1cc(Cl)c(Cl)cc1O2`, the activity change, negative = inhibition is 5.7% [at 0.348 µM] (inactive).

For the compound `CCCCS(=O)(=O)Cl`, the Potency result is “inactive”.

Consider `CCOC(=O)c1ncn2c1CN(C)C(=O)c1c(I)cccc1-2`, for which the Potency entry is “inactive”.

Source of the values: PubChem BioAssay (Tox21).
